# Data from the supplement of paper PMC10849652.
# Of roughly 8,800 targets only a part is listed; those with a hit were picked by preference. About 0.5% of all pairs of compound and target were hits. A number with no mark means an inactive call.
# Legend:
# Experiment in all cases: log2 fold change, soluble protein after heating vs DMSO (PISA); higher = thermal stabilisation; K562 lysate, 10 uM; active = over 0.2 and 3.5 SD of the protein, either way, in both replicates (recomputed)
# ibrutinib = compound: C=CC(=O)N1CCC[C@@H](n2nc(-c3ccc(Oc4ccccc4)cc3)c3c(N)ncnc32)C1 [ibrutinib]
# How it was run: (§1)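 Thermal stability, expressed as log-two fold change relative to solvent controls, is given from duplicates. Crude K562 extract in PBS pH 7.4 with 1 mM MgCl2, at 1 mg/mL protein, was treated with 10 μM compound for 30 min and heated in aliquots for 3 min across 48°C-58°C. After pooling, adjustment to 0.5% NP-40 at 4°C and centrifugation at 21,000xg for 90 min, supernatant protein was measured by TMTpro 16plex LC-MS/MS with channel sums equalised.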
# [1] = compound: CC(=O)c1cnc2ccc(-c3cc(Cl)c(O)c(Cl)c3)nc2c1N[C@H]1CC[C@H](CN(C)C)CC1
# How it was run: as §1
# ralimetinib = compound: CC(C)(C)Cn1c(N)nc2ccc(-c3[nH]c(C(C)(C)C)nc3-c3ccc(F)cc3)nc21 [ralimetinib]
# How it was run: as §1
# [2] = compound: CC(C)(O)CC(=O)NCCn1ccc2ncnc(Nc3ccc(Oc4cccc(C(F)(F)F)c4)c(Cl)c3)c21
# How it was run: as §1
# [3] = compound: CC(C)C1=C2N=C(C=C(N2N=C1)NCC3=CC=CC=C3)NCCCCCCN
# How it was run: as §1
# [4] = compound: CC1=C(C(CC(=O)N1)C2=CC=C(C=C2)C(F)(F)F)C(=O)NC3=C(C=C4C(=C3)C=NN4)F
# How it was run: as §1
# [5] = compound: CC1=C(C2=C(C=C1)C(=O)C3=CC=CC=C3N2CCCN)C
# How it was run: as §1
# [6] = compound: CC1=C(C=C(C=C1)NC(=O)C2=CC(=CC=C2)C(C)(C)C#N)NC3=CC4=C(C=C3)N=CN(C4=O)C
# How it was run: as §1
# [7] = compound: CC1=C(C=C(C=C1)NC(=O)C2=CC(=CC=C2)N(C)C)NC(=O)C3=CC=C(C=C3)O
# How it was run: as §1
# [8] = compound: CC1=CC=C(C=C1)SC2=C3C=C(SC3=CN=C2)C(=O)N
# How it was run: as §1
# vemurafenib = compound: CCCS(=O)(=O)Nc1ccc(F)c(C(=O)c2c[nH]c3ncc(-c4ccc(Cl)cc4)cc23)c1F [vemurafenib]
# How it was run: as §1
# [9] = compound: CCCS(=O)(=O)Nc1ccc(F)c(C(=O)c2c[nH]c3ncc(Cl)cc23)c1F
# How it was run: as §1
# barasertib = compound: CCN(CCCOc1ccc2c(Nc3cc(CC(=O)Nc4cccc(F)c4)[nH]n3)ncnc2c1)CCOP(=O)(O)O [barasertib]
# How it was run: as §1
# [10] = compound: CC[C@@H]1C(=O)N(C)c2cnc(Nc3ccc(C(=O)NC4CCN(C)CC4)cc3OC)nc2N1C1CCCC1
# How it was run: as §1
# volasertib = compound: CC[C@@H]1C(=O)N(C)c2cnc(Nc3ccc(C(=O)N[C@H]4CC[C@H](N5CCN(CC6CC6)CC5)CC4)cc3OC)nc2N1C(C)C [volasertib]
# How it was run: as §1
# [11] = compound: CCn1c(C(=O)N(C2CC2)C2CC2)cc2c3c(ncn3C)c(Nc3cc(C)n(C)n3)nc21
# How it was run: as §1
# [12] = compound: CCn1cc(-c2ccnc3[nH]c(-c4cccc(CN(C)C)c4)cc23)c(-c2ccc(NC(=O)N(C)C)cc2)n1
# How it was run: as §1
# [13] = compound: CN1CCC(CNc2ccc3ncc(-c4cccc(OC(F)(F)F)c4)n3n2)CC1
# How it was run: as §1
# saracatinib = compound: CN1CCN(CCOc2cc(OC3CCOCC3)c3c(Nc4c(Cl)ccc5c4OCO5)ncnc3c2)CC1 [saracatinib]
# How it was run: as §1
# sotrastaurin = compound: CN1CCN(c2nc(C3=C(c4c[nH]c5ccccc45)C(=O)NC3=O)c3ccccc3n2)CC1 [sotrastaurin]
# How it was run: as §1
# UniProt Q9NSD9, sequence (Q9NSD9 whole entry, looked up): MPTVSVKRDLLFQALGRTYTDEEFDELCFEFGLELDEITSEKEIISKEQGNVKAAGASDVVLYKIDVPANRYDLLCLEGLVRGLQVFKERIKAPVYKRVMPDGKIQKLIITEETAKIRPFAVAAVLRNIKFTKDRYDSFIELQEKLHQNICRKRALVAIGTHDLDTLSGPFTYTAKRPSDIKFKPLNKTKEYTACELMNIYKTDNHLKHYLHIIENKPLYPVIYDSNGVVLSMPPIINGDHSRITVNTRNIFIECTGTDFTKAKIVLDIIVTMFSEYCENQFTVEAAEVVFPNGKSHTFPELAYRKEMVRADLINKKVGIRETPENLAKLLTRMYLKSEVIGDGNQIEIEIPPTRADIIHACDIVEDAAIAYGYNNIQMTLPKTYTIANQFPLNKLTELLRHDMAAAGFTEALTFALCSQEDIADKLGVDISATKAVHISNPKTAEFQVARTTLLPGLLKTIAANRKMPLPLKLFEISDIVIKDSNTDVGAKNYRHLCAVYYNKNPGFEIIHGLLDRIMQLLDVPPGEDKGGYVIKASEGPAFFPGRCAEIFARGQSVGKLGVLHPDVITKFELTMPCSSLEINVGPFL
# UniProt P51116, sequence (P51116 whole entry, looked up): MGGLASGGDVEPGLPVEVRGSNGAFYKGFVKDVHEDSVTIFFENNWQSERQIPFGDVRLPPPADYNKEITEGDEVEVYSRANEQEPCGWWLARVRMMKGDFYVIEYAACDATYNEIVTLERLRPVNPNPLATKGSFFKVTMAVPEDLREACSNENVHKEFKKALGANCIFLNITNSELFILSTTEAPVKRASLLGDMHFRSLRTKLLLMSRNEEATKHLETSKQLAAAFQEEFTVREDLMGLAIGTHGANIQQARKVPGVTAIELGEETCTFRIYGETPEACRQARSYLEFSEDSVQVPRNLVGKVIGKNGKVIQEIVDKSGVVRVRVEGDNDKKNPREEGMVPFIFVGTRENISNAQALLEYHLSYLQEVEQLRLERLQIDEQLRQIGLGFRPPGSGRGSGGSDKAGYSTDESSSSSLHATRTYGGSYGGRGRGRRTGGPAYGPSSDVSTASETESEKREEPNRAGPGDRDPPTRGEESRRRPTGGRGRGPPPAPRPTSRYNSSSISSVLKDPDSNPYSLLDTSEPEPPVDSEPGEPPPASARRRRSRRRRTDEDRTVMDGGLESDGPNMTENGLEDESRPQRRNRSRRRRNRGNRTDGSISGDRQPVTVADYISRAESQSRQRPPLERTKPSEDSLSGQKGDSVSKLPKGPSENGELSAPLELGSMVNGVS
# UniProt Q5VTE0, sequence (Q5VTE0 whole entry, looked up): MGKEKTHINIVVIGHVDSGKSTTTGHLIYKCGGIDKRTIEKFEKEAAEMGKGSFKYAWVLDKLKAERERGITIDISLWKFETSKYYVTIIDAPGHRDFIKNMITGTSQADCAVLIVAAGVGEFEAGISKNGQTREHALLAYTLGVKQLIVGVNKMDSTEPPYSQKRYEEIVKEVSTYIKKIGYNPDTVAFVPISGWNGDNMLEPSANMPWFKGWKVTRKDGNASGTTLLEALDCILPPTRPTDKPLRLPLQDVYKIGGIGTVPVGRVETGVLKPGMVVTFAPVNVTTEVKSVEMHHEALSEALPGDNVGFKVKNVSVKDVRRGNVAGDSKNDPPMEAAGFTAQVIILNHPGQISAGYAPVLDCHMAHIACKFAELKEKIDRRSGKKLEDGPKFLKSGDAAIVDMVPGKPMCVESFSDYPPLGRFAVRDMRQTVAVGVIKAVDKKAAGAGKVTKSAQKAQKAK
# UniProt Q13409, sequence (Q13409 whole entry, looked up): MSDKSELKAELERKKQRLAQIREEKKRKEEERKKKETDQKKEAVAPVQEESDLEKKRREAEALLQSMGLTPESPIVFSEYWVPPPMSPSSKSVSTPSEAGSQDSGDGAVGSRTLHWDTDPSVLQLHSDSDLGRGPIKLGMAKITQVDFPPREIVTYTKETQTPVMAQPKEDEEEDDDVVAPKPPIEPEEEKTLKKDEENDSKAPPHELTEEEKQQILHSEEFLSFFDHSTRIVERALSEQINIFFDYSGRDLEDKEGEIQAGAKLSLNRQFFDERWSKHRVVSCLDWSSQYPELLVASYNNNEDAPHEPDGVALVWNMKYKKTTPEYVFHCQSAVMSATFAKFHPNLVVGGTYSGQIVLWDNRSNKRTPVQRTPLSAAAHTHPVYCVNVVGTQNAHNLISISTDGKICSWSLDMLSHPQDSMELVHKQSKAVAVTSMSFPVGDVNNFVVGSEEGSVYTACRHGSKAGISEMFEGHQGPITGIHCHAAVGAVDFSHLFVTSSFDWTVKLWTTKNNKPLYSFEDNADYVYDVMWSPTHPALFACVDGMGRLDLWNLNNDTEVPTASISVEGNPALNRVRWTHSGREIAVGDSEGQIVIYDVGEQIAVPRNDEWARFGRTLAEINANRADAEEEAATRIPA
# UniProt Q13144, sequence (Q13144 whole entry, looked up): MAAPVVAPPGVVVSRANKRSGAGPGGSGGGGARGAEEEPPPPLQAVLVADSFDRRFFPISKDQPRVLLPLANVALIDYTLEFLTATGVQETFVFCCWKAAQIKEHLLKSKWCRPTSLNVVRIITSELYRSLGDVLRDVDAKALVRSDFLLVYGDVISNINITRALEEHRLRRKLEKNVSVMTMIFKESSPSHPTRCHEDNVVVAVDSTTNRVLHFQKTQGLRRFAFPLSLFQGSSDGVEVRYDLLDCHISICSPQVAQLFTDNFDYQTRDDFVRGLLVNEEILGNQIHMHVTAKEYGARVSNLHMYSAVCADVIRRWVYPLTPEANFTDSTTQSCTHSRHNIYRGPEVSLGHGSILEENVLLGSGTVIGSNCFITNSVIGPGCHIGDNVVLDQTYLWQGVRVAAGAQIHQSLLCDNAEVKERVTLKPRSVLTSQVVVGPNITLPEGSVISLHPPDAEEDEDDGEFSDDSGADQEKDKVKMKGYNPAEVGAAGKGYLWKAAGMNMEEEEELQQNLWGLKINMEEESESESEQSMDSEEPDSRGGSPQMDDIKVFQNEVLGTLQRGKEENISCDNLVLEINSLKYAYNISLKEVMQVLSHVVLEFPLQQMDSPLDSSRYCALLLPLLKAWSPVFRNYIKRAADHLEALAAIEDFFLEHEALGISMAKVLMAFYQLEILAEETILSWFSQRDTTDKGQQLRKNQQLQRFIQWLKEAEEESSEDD
# UniProt Q6PIW4, sequence (Q6PIW4 whole entry, looked up): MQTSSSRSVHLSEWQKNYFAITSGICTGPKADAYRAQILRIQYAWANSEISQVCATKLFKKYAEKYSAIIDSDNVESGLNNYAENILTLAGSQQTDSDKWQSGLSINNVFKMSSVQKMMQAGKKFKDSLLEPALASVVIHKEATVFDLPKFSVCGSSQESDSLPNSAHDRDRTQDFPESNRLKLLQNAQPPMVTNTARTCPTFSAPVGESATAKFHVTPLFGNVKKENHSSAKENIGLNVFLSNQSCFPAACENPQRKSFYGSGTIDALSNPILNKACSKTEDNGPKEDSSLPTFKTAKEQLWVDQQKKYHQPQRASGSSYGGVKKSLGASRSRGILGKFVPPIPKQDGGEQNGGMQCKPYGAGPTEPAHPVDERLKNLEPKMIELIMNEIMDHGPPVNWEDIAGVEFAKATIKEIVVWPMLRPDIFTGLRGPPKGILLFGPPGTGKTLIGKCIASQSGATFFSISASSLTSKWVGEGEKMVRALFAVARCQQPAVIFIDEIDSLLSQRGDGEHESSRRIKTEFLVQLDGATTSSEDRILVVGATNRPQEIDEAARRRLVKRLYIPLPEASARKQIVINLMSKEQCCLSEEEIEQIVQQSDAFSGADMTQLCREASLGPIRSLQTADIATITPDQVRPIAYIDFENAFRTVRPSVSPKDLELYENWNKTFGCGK
# UniProt Q8NEZ5, sequence (Q8NEZ5 whole entry, looked up): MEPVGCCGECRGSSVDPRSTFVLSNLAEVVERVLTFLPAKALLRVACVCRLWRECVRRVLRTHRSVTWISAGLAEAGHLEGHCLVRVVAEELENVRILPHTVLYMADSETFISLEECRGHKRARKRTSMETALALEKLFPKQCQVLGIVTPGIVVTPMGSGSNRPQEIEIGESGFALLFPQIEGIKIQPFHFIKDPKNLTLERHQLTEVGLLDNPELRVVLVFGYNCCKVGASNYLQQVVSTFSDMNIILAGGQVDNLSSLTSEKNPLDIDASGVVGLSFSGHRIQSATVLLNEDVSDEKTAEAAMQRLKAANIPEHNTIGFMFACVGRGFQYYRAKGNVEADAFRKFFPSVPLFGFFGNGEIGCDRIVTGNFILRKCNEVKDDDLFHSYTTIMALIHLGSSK
# UniProt P48507, sequence (P48507 whole entry, looked up): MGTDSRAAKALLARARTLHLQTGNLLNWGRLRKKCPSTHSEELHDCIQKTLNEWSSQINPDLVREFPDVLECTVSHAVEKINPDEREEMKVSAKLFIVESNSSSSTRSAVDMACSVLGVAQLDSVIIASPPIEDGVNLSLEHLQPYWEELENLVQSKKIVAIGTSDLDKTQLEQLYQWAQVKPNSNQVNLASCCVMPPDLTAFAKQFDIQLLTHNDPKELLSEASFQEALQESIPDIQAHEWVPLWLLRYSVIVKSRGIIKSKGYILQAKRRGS
# UniProt Q15125, sequence (Q15125 whole entry, looked up): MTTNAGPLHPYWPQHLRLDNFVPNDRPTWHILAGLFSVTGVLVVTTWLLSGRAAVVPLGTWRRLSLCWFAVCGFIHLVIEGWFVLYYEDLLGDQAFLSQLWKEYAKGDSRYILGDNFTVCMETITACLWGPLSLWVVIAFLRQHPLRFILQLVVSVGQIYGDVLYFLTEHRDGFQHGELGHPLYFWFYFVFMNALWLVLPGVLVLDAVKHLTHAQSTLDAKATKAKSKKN
Target,log2 fold change (ibrutinib),log2 fold change [1],log2 fold change (ralimetinib),log2 fold change [2],log2 fold change [3],log2 fold change [4],log2 fold change [5],log2 fold change [6],log2 fold change [7],log2 fold change [8],log2 fold change (vemurafenib),log2 fold change [9],log2 fold change (barasertib),log2 fold change [10],log2 fold change (volasertib),log2 fold change [11],log2 fold change [12],log2 fold change [13],log2 fold change (saracatinib),log2 fold change (sotrastaurin)
FIGNL1 (UniProt Q6PIW4),0,0.063,0.04,0.022,-0.006,-0.067,0.008,-0.002,0.02,0.037,-0.012,0.042,0.03,-0.063,-0.047,0.027,-0.108,0.036,0.006,-0.015
EEF1A1P5 (UniProt Q5VTE0),-0.01,-0.007,0.001,-0.014,0.032,0.008,0.019,-0.006,0.012,-0.011,0.022,0.002,-0.017,0.004,-0.022,-0.031,-0.105,0.073,-0.021,0.025
EBP (UniProt Q15125),-0.023,0.002,0.004,-0.022,0.02,0.01,-0.025,-0.016,-0.152,0.005,0.056,0.024,0.069,0.071,0.038,-0.024,-0.354,0.044,0.135,-0.103
EIF2B5 (UniProt Q13144),0,0.008,0.027,-0.018,0.008,-0.019,0.012,-0.031,0.008,0.02,-0.007,0.019,0.013,-0.012,-0.027,0.021,-0.065,-0.057,0.009,0.038
GALNT2 (UniProt Q10471),-0.004,0,0.006,0.022,-0.005,0.015,0.031,-0.041,-0.012,-0.016,0.013,0.014,0.003,-0.014,0.002,0.042,0.065,0.035,-0.004,0.016
FANCD2 isoform 1 (UniProt Q9BXW9),0.01,-0.009,0,-0.066,0.048,-0.02,-0.068,0.071,0.011,-0.008,0.067,0.053,0.04,0.14,-0.045,0.017,-0.135,0.02,0.016,-0.029
EXOC1 (UniProt Q9NV70),-0.043,0.012,0.04,-0.004,-0.023,-0.022,0.016,-0.026,0.032,-0.011,0,0.027,0.051,-0.106,-0.03,0.082,0.053,-0.119,0,0.02
FXR2 (UniProt P51116),0.027,-0.008,0.028,0.004,0.026,0.024,0.004,-0.005,-0.018,0.011,0,0.041,-0.003,-0.021,-0.028,0.028,0.007,-0.076,0.034,-0.009
EPN2 (UniProt O95208),-0.01,-0.016,0.075,-0.004,-0.058,0.009,-0.024,0.001,0.017,-0.009,0.019,0.027,0.043,0.044,0.016,-0.002,-0.417 (active),0.08,0.004,0.002
FYCO1 isoform 4 (UniProt Q9BQS8),-0.012,-0.015,0.021,-0.026,0,0.029,-0.019,-0.003,-0.028,0,0.024,0.019,0.045,0.027,-0.004,0.031,-0.104,0.063,0.04,0
FBXO22 (UniProt Q8NEZ5),-0.03,0.017,0.003,-0.06,-0.078,-0.026,-0.006,0.016,0,-0.014,0.017,0.001,0.025,0.011,-0.027,0.012,-0.002,-0.008,-0.015,0.01
DYNC1I2 isoform 5 (UniProt Q13409),0.022,-0.021,0,-0.014,0.004,0.012,-0.007,-0.012,0.008,-0.003,-0.015,0.013,-0.03,-0.012,-0.013,-0.016,-0.017,0.017,0.003,-0.034
FARSB (UniProt Q9NSD9),0.021,-0.013,-0.006,0.016,0.004,-0.023,0.007,0.033,0.008,0.03,-0.009,0.006,0.018,0.003,-0.024,0.016,0,-0.018,0.022,0.095
FARSA (UniProt Q9Y285),-0.006,-0.02,0.048,0.025,0.06,-0.014,-0.063,0.055,0,0.006,-0.002,-0.01,-0.012,0.091,-0.035,-0.068,-0.018,0.054,0.03,0.583 (active)
FAM118A (UniProt Q9NWS6),-0.024,0.01,0.041,-0.052,-0.01,-0.004,-0.052,0.015,0.014,-0.004,-0.013,0.011,0.018,-0.017,-0.009,-0.031,-0.135,0.077,0.063,0.025
GCLM (UniProt P48507),0.006,-0.009,0.01,-0.047,-0.028,0.006,-0.007,0.024,-0.026,-0.006,0.014,0.025,-0.007,0,-0.015,-0.013,-0.011,-0.012,0.011,-0.022
